# Source: PubChem BioAssay
# Most compounds without a hit are left out; they make up all but 6.8% or so of the library.
# NADH enzymes: inhibition of NAD/NADH coupling enzymes, library profiling | coupled PK/LDH NADH assays, four targets | IC50, µM (top dose mostly 10 µM), for the others: top-dose inhibition | 65,000 tested, 0.02% active | AID 774;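 active = single-dose screening hits from any of four coupled enzyme assays that gave an IC50 when retested across doses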;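 note: the DPM-DC format reads NADH fluorescence rather than 340 nm absorbance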
# Spn PMK inh: inhibitors of Streptococcus pneumoniae phosphomevalonate kinase; purified PMK, PK/LDH-coupled NADH absorbance 340 nm; 65,000 tested, 0.49% active; inhibition, % at 10 µM;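 active = top-ranked compounds by inhibition in the single 10 µM screen, taking a fixed number of the strongest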;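 note: 0% = full reaction with DMSO carrier and 100% = background rate without enzyme reaction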
# Autofluor 339: intrinsic fluorescence of library compounds, ex339/em460 – biochemical, MLSMR library, data from DPM-DC assay, artefact control, profiling panel | compound autofluorescence, ex339/em460 nm, NADH buffer; stronger effect = higher value; 1 = no-compound wells, NADH background | fluorescence fold increase at 10 µM | 65,000 tested, 5.5% active;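 active = at 10 µM, mean starting fluorescence two-fold or more over control wells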;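 note: signal is the first read of a kinetic run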
# Abs 340nm: compounds absorbing at 340 nm. 65,000 tested, under 10 active. compound absorbance at 340 nm, fold over control. fold change at 10 µM;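 active = at 10 µM dose, initial 340 nm absorbance at least 2 fold that of control wells; inactive = change under 2 fold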;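 note: initial absorbance extrapolated from kinetic A340 decline of NADH oxidation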
# MK inhibit: inhibitors of Streptococcus pneumoniae mevalonate kinase. purified MK, PK/LDH-coupled NADH absorbance 340 nm. inhibition, % at 10 µM. 65,000 tested, 0.48% active. AID 555;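 active = ranked among the strongest by inhibition in the single 10 µM screen, a fixed top-ranked set picked for dose follow-up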
# DPM-DC inhibit: inhibitors of Streptococcus pneumoniae diphosphomevalonate decarboxylase; purified DPM-DC, PK/LDH coupled NADH fluorescence; 65,000 tested, 0.49% active; calls only at 10 µM;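 active = the 320 compounds with the highest percent inhibition in the single-dose primary screen, excluding strongly autofluorescent ones, cut at about 32% in these data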;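 note: kinetic rate of NADH fluorescence loss reporting ADP formed by the decarboxylase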
# Active calls of the source: *; i = inactive; · = no result given; + = active, no number; [ ] = dose if it differs, or a comment.
SMILES,NADH enzymes,Spn PMK inh,Autofluor 339,Abs 340nm,MK inhibit,DPM-DC inhibit
Cc1cc(C)c(C#N)c(N2CCSCC2)n1,13%,11,2.7*,1,10,i
CCOC(=O)c1cnn(-c2cc(C)nc3c(-c4ccccc4)cnn23)c1N,1%,2,1.1,1,2,i
COCC(=O)Nc1ccc(-c2cn3cccnc3n2)cc1,9%,18,5.2*,1.1,0,·
COc1cc(-c2nnc(SCC#CCO)o2)cc(OC)c1OC,5%,9,1.1,1,6,i
CCOC(=O)CNC(=O)c1cnn2cccnc12,13%,4,2.3*,1.1,17,i
COc1cc(OC)c(C2C(C(=O)N3CCOCC3)=C(C)NC3=C2C(=O)CC(C)(C)C3)cc1OC (centres undefined),4%,0,1.2,1.1,6,i
COCCn1c(=NC(=O)CSCC(=O)NC2CCCCC2)sc2cc(OC)ccc21,6%,13,2*,1.1,4,i
Cc1nc(-c2cnn(-c3ccccc3)c2)c2cc(C)oc2n1,2%,4,2.7*,1,0,+[fluoresces]
CC1CN(C(=O)c2cc3c(=O)n4ccccc4nc3s2)CC(C)O1 (centres undefined),9%,18,4.9*,1.1,0,·
CCOC(=O)c1c(C)n(C)c2ccc(O)c(CN3CCN(C)CC3)c12,4%,5,1.1,1,6,i
CCN(CCO)c1ccc(-n2c(N)c(C(=O)OC)c3nc4ccccc4nc32)cc1,6%,19,1.1,1.1,0,i
Cc1sc2nc3ccc(N4CCCCC4)nn3c(=O)c2c1C,4%,7,2.4*,1.1,4,i
CCOC(=O)CNC(=O)Nc1cc(C(C)(C)C)nn1-c1ccccc1,2%,0,1.2,1,6,i
Cc1cc(C)n(-c2ccc(C(=O)Nc3nnc(C4CC4)s3)cc2)n1,8%,15,0.94,1.1,1,i
COc1ccc(NC(=O)NCCCN2CCCC2=O)cc1,12%,19,1.1,0.99,11,i
Cc1cccc(NC(=O)c2sc3nc(-c4ccc(F)cc4)cn3c2C)n1,11%,14,4.5*,1.1,8,·
Cc1cccc(C2CC(c3ccc(Br)cc3)Nc3nc(N)nn32)c1 (centres undefined),2%,1,1.1,0.99,12,i
O=C(CSc1nc2ccccc2[nH]1)N1CCCCC1,2%,6,1,1,6,i
C=CCN1C(=O)C2C(C(=O)NC)C3(C)C=CC2(O3)C1C(=O)NCc1ccc(OC)cc1 (centres undefined),1%,1,1.1,0.97,3,i
CCN(CC)CCNC(=O)c1c(C)oc2cc(Br)c(OC)cc12,2%,5,1.1,1,1,i
CC1CCN(c2ccc(C(=O)NCc3cccs3)cn2)CC1,5%,12,1.1,1,2,i
CCOC(=O)c1c(NC(=O)CSc2nnc(-c3cccnc3)n2Cc2ccco2)sc(C)c1C,8%,18,0.99,1.1,6,i
Cc1ccc(S(=O)(=O)N(Cc2cc3cc4c(cc3[nH]c2=O)OCCO4)CC2CCCO2)cc1 (centres undefined),4%,2,3.5*,1.1,6,·
COCCn1c(Cc2ccccc2)nnc1SCC(=O)NC(C)C,8%,17,1.1,1,7,i
c1ccc(-c2noc(-c3cccc4ccccc34)n2)cc1,8%,11,2.5*,1,8,i
SMILES,NADH enzymes,Spn PMK inh,Autofluor 339,Abs 340nm,MK inhibit,DPM-DC inhibit
CCN(CC)C(=O)C1CCCN(C/C=C/c2ccccc2)C1 (centres undefined),20%,14,1.1,1.1,47*,i
C=CCn1cnc2c(c1=O)c1nc3ccccc3nc1n2-c1ccccc1,13%,13,2.4*,1.1,0,i
Cc1nc(NC(=O)c2ccco2)sc1C(=O)Nc1ccc(Br)cc1,10%,25*,1.2,1.2,0,i
Cc1ccc2cc3cc(C(=O)NCc4ccco4)oc3nc2c1,8%,11,4.6*,1.2,5,·
COc1cc2cc(CN(CCO)S(=O)(=O)c3ccccc3Cl)c(=O)[nH]c2cc1OC,15%,6,3.1*,1,8,i
COCCCNC(=O)c1ccc2nc3ccccc3c(=O)n2c1,11%,21,4.9*,1.1,0,·
COC(=O)Cc1c(C)c2c(OCc3nn[nH]n3)cc(C)cc2oc1=O,0%,0,3.8*,1.1,0,·
CCOC(=O)C(C(=O)Nc1nccs1)C1CCCCC1 (centres undefined),0%,0,1.1,1,1,i
COCCNC(=O)C1CCCN(c2nn3c(=O)cc(C)nc3s2)C1 (centres undefined),11%,33*,1,1,0,i
COc1ccc(OC)c2[nH]c(=O)c(CCNC(=O)C3CCCCC3)cc12,5%,13,1.3,1,0,i
Cc1ccc2c(c1)c1c(n2CC(O)CN2C(=O)CNC2=O)C(=O)CCC1 (centres undefined),8%,7,2*,1.1,9,·
CCOC(=O)c1c(C)c(-c2ccccc2)n(CC(=O)N2CCCC2)c1C,5%,1,1.3,0.99,9,i
CSc1ncccc1C(=O)OCC(=O)NC(=O)NCCC(C)C,3%,5,1.1,1,5,i
COCCNC(=O)c1c(N)n(CCC2=CCCCC2)c2nc3ccccc3nc12,2%,3,2.5*,1,16,·
Cc1c(C(=O)NC2=NCCS2)oc2ccccc12,10%,10,1.1,1.1,11,i
Cn1nc(C(=O)NCC2CCCO2)c2ccccc2c1=O (centres undefined),7%,12,1.1,1,8,i
O=C(Cn1ncc2c1-c1ccccc1OC2)N1CCN(c2ccccn2)CC1,1%,0,1.1,0.98,2,i
CN(C)c1ccc(NC(=O)c2cc3c(=O)n4ccccc4nc3n2C)cc1,6%,7,1.7,1,8,i
Cc1ccc(C2C3=C(CC(C)(C)CC3=O)NC3=C2C(=O)CC(C)(C)C3)o1,9%,13,1.1,1,10,i
CCOc1cc(NC(=O)c2ccco2)c(OCC)cc1NC(=O)CCc1ccc(OC)cc1,4%,16,2.1*,1,0,+[fluoresces]
Cc1oc2cc(O)cc(O)c2c(=O)c1-c1ccc2c(c1)OCCCO2,3%,2,1.1,1,8,i
Cc1cc(C)nc(Sc2c(C)nn(-c3ccccc3)c2C)n1,3%,0,1,1,8,i
CCN(CC(=O)Nc1c(C(=O)OC)[nH]c2ccc(C)cc12)c1ccc2c(c1)OCO2,7%,15,1.1,1.1,7,i
c1ccc2c(c1)[nH]c1c(N3CCN(C4CCCCC4)CC3)ncnc12,5%,0,2.3*,1.1,9,·
COC(=O)c1cc(Nc2ncnc3c2cnn3-c2ccccc2)cc(C(=O)OC)c1,2%,0,1.4,1.1,3,i
